Several values for one entry are separate records, joined by “and”; a condition that tells them apart may be missing. Equal entries are not always repeated. The whole screen tested about 5,500 compounds, of which about 2,000 (36%) were called active. Not shown: some 18% with an inconclusive outcome. Rule as the data show it: active = normalized growth mostly below about 0.91 (no sharp cut-off); inconclusive = no clear call, values can overlap the other calls; inactive = mostly above about 0.92. The list shows a part of the results.
Assay: chemical genetic growth profiling, strain panel (AID 1159580);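 also: tested at 20 µM; growth read once vehicle control cultures reached saturation at 30 °C; 1 = growth at the plate median or of vehicle wells; lower values mean less growth of the strain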
Conditions: growth OD

Measured: normalized growth

O=C(O)c1cc2cc(Cc3cccnc3)ccc2o1
inactive: S. cerevisiae deletion strains, locus YAL013W, strain DEP1, active compounds read low 1.02 | S. cerevisiae deletion strains, locus YAL040C, strain CLN3, active compounds read low 0.986 | S. cerevisiae deletion strains, locus YBR021W, strain FUR4, active compounds read low 1 | S. cerevisiae deletion strains, locus YBR229C, strain ROT2, active compounds read low 1.01 | S. cerevisiae deletion strains, locus YCL029C, strain bik1, active compounds read low 0.995 | S. cerevisiae deletion strains, locus YCL061C, strain MRC1 (second series), active compounds read low 1.01 | S. cerevisiae deletion strains, locus YDL035C, strain GPR1, active compounds read low 0.994 | S. cerevisiae deletion strains, locus YDL074C, strain BRE1, active compounds read low 0.995 | S. cerevisiae deletion strains, locus YDL101C, strain DUN1, active compounds read low 1.01 | S. cerevisiae deletion strains, locus YDL134C, strain PPH21, active compounds read low 0.993 | S. cerevisiae deletion strains, locus YDL185W, strain tfp1, active compounds read low 0.994 | S. cerevisiae deletion strains, locus YDL192W, strain arf1, active compounds read low 1 | S. cerevisiae deletion strains, locus YDR101C, strain arx1, active compounds read low 1.02 | S. cerevisiae deletion strains, locus YDR162C, strain NBP2, active compounds read low 1 | S. cerevisiae deletion strains, locus YDR318W, strain mcm21, active compounds read low 0.986 | S. cerevisiae deletion strains, locus YDR363W, strain ESC2, active compounds read low 1.01 | S. cerevisiae deletion strains, locus YDR388W, active compounds read low 0.989 | S. cerevisiae deletion strains, locus YDR502C, strain sam2, active compounds read low 0.996 | S. cerevisiae deletion strains, locus YEL061C, strain CIN8, active compounds read low 1 | S. cerevisiae deletion strains, locus YER002W, strain NOP16, active compounds read low 0.99 | S. cerevisiae deletion strains, locus YER110C, active compounds read low 0.995 | S. cerevisiae deletion strains, locus YER155C, strain BEM2, active compounds read low 1.01 | S. cerevisiae deletion strains, locus YER167W, strain BCK2, active compounds read low 1 | S. cerevisiae deletion strains, locus YGL078C, strain dbp3, active compounds read low 0.991 | S. cerevisiae deletion strains, locus YGL086W, strain mad1, active compounds read low 0.998 | S. cerevisiae deletion strains, locus YGL248W, strain PDE1, active compounds read low 1 | S. cerevisiae deletion strains, locus YGR135W, strain pre9, active compounds read low 1.01 | S. cerevisiae deletion strains, locus YGR229C, strain SMI1, active compounds read low 1.05 | S. cerevisiae deletion strains, locus YGR252W, strain gcn5, active compounds read low 0.92 | S. cerevisiae deletion strains, locus YHR030C, strain SLT2, active compounds read low 0.997 | S. cerevisiae deletion strains, locus YHR079C, strain IRE1 (second series), active compounds read low 0.985 | S. cerevisiae deletion strains, locus YHR094C, strain hxt1, active compounds read low 0.995 | S. cerevisiae deletion strains, locus YHR129C, strain ARP1, active compounds read low 0.997 | S. cerevisiae deletion strains, locus YHR200W, strain rpn10, active compounds read low 0.994 | S. cerevisiae deletion strains, locus YIL066C, strain RNR3, active compounds read low 1.01 | S. cerevisiae deletion strains, locus YIL073C, strain SPO22, active compounds read low 1.01 | S. cerevisiae deletion strains, locus YIL125W, strain kgd1, active compounds read low 0.999 | S. cerevisiae deletion strains, locus YIR030C, strain dcg1, active compounds read low 0.995 | S. cerevisiae deletion strains, locus YJL095W, strain BCK1, active compounds read low 1.01 | S. cerevisiae deletion strains, locus YJL134W, strain LCB3, active compounds read low 1 | S. cerevisiae deletion strains, locus YJL168C, strain set2, active compounds read low 0.991 | S. cerevisiae deletion strains, locus YJL187C, strain SWE1 (second series), active compounds read low 1.01 | S. cerevisiae deletion strains, locus YJR043C, strain POL32, active compounds read low 1.02 | S. cerevisiae deletion strains, locus YJR075W, strain HOC1, active compounds read low 1.01 | S. cerevisiae deletion strains, locus YKL009W, strain mrt4, active compounds read low 0.983 | S. cerevisiae deletion strains, locus YKL068W, active compounds read low 0.992 | S. cerevisiae deletion strains, locus YKL085W, strain MDH1 (second series), active compounds read low 0.999 | S. cerevisiae deletion strains, locus YKL085W, strain MDH1, active compounds read low 0.999 | S. cerevisiae deletion strains, locus YKL190W, strain CNB1, active compounds read low 1.01 | S. cerevisiae deletion strains, locus YKR001C, strain vps1, active compounds read low 0.997 | S. cerevisiae deletion strains, locus YLR039C, strain RIC1, active compounds read low 1.01 | S. cerevisiae deletion strains, locus YLR058C, strain SHM2, active compounds read low 1.01 | S. cerevisiae deletion strains, locus YLR102C, strain apc9, active compounds read low 0.991 | S. cerevisiae deletion strains, locus YLR262C, strain YPT6, active compounds read low 1.03 | S. cerevisiae deletion strains, locus YLR268W, strain sec22, active compounds read low 0.986 | S. cerevisiae deletion strains, locus YLR330W, strain CHS5, active compounds read low 1.01 | S. cerevisiae deletion strains, locus YLR342W, strain FKS1 (second series), active compounds read low 0.988 | S. cerevisiae deletion strains, locus YLR371W, strain rom2, active compounds read low 0.988 | S. cerevisiae deletion strains, locus YLR418C, strain cdc73, active compounds read low 0.975 | S. cerevisiae deletion strains, locus YML016C, strain PPZ1, active compounds read low 1 | S. cerevisiae deletion strains, locus YML032C, strain rad52, active compounds read low 0.995 | S. cerevisiae deletion strains, locus YML124C, strain tub3, active compounds read low 0.994 | S. cerevisiae deletion strains, locus YMR078C, strain ctf18, active compounds read low 0.995 | S. cerevisiae deletion strains, locus YMR223W, strain ubp8, active compounds read low 0.995 | S. cerevisiae deletion strains, locus YMR263W, strain SAP30, active compounds read low 1 | S. cerevisiae deletion strains, locus YMR307W, strain GAS1, active compounds read low 0.967 and 0.989 | S. cerevisiae deletion strains, locus YNL067W, strain RPL9B, active compounds read low 1 | S. cerevisiae deletion strains, locus YNL153C, strain GIM3, active compounds read low 1.02 | S. cerevisiae deletion strains, locus YNL175C, strain NOP13, active compounds read low 1 | S. cerevisiae deletion strains, locus YNL197C, strain WHI3, active compounds read low 1.02 | S. cerevisiae deletion strains, locus YNL224C, strain SQS1, active compounds read low 1.02 | S. cerevisiae deletion strains, locus YNL233W, strain BNI4, active compounds read low 1 | S. cerevisiae deletion strains, locus YNL250W, strain rad50, active compounds read low 0.989 | S. cerevisiae deletion strains, locus YNL271C, strain bni1, active compounds read low 0.999 | S. cerevisiae deletion strains, locus YNL298W, strain CLA4, active compounds read low 0.981 | S. cerevisiae deletion strains, locus YNL307C, strain MCK1, active compounds read low 0.995 | S. cerevisiae deletion strains, locus YNR052C, strain pop2, active compounds read low 0.99 | S. cerevisiae deletion strains, locus YOL006C, strain TOP1, active compounds read low 1.04 | S. cerevisiae deletion strains, locus YOL012C, strain htz1 1.18 | S. cerevisiae deletion strains, locus YOL147C, strain pex11, active compounds read low 0.995 | S. cerevisiae deletion strains, locus YOR061W, strain CKA2, active compounds read low 1.01 | S. cerevisiae deletion strains, locus YOR069W, strain VPS5, active compounds read low 1 | S. cerevisiae deletion strains, locus YOR083W, strain WHI5 (second series), active compounds read low 1.03 | S. cerevisiae deletion strains, locus YOR136W, strain idh2, active compounds read low 0.997 | S. cerevisiae deletion strains, locus YOR144C, strain elg1, active compounds read low 0.995 | S. cerevisiae deletion strains, locus YOR184W, strain ser1, active compounds read low 0.988 | S. cerevisiae deletion strains, locus YOR316C, strain cot1, active compounds read low 0.992 | S. cerevisiae deletion strains, locus YPL055C, strain LGE1, active compounds read low 1.03 and 1.01 | S. cerevisiae deletion strains, locus YPL241C, strain CIN2, active compounds read low 1.01 | S. cerevisiae deletion strains, locus YPR119W, strain clb2, active compounds read low 0.992 | S. cerevisiae deletion strains, locus YPR141C, strain kar3, active compounds read low 0.996 | S. cerevisiae deletion strains, locus YPR163C, strain tif3, active compounds read low 0.993 | S. cerevisiae deletion strains, locus YPR167C, strain met16, active compounds read low 0.991 | S. cerevisiae deletion strains, strain wtn01, active compounds read low 0.986 | S. cerevisiae strains, strain wild type, active compounds read low 1

From PubChem BioAssay AID1159580 (chemical genetic matrix, 2015)
